Our source for the Potency values is PubChem BioAssay (NCATS).

Results filed as inconclusive are left out. Where a call stands in place of a potency, no number is given. Activity calls are given as the source filed them. Calls follow the shape of the dose curve; as a rule, active = well fitted inhibition curve with a large enough effect; inconclusive = small, poorly fitted or top-dose-only effect; inactive = flat fitted curve, though single readings scatter.
Potency is read from the fitted curve at half-maximal effect.

The target in this assay is Voltage-gated inwardly rectifying potassium channel KCNH2 (Homo sapiens) (UniProt Q12809). Description: qHTS Assay for Small Molecule Inhibitors of the Human hERG Channel Activity (AID 588834).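 Also: lower thallium flux fluorescence means stronger hERG block; nearly all actives have a fitted effect of over 50% in size.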 The conditions noted are these: U2OS BacMam hERG, FluxOR thallium flux fluorescence; series mostly up to 46.1 µM. Summed up: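 U2OS cells BacMam-transduced with hERG, 2000 cells/well, compound ~10 min at 37 °C before stimulation buffer. FluxOR thallium flux fluorescence read kinetically on FDSS; decrease indicates block; AC50 from Hill fits.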
Sequence of Voltage-gated inwardly rectifying potassium channel KCNH2 (Homo sapiens) (Q12809 whole entry, looked up): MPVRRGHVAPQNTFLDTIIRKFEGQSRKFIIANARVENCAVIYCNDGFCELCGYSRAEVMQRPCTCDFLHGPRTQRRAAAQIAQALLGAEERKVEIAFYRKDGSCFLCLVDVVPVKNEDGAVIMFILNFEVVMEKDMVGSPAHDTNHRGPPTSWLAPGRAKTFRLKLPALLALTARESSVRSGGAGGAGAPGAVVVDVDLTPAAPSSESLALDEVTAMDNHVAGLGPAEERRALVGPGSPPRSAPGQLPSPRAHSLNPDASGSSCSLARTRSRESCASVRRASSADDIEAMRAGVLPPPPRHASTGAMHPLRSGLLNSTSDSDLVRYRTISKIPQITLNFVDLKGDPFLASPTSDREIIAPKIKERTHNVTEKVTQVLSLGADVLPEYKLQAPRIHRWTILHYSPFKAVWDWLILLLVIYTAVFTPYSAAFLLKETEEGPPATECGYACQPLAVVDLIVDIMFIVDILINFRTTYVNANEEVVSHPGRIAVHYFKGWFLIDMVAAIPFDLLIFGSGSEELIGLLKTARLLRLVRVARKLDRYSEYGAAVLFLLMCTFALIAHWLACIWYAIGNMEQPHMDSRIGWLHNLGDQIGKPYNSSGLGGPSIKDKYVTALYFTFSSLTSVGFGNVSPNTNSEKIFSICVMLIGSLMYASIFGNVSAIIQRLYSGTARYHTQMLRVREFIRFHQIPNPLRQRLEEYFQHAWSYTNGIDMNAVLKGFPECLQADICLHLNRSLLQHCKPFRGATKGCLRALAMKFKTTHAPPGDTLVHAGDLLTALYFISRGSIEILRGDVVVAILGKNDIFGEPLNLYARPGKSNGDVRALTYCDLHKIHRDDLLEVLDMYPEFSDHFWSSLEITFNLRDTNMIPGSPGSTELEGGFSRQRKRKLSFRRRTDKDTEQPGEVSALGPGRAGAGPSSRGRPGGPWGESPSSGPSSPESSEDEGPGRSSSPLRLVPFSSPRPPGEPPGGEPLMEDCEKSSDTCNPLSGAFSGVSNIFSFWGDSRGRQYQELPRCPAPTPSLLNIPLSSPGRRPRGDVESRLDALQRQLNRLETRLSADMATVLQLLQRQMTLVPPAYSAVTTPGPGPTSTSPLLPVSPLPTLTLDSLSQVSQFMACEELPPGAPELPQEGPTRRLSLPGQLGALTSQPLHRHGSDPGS
A general note: In qHTS, concentration-response curves come from the screen itself.
`CC1CCc2c(N3CCC(O)CC3)c(F)cc3c(=O)c(C(=O)O)cn1c23` (stereo unspecified): the Potency result was “inactive”.

For the molecule `Cc1cc(C)cc(OCC2CNC(=O)O2)c1` (stereo unspecified), the Potency entry was “inactive”.

Turning to `CC(=O)Oc1ccc(C)cc1`, the Potency entry was “inactive”.

With `CC(C)(C)NC[C@H](O)COc1cccc2c1CCCC2=O`, the Potency result was “inactive”.

For the molecule `CC[N+](C)(CC)CCOC(=O)C(O)(c1ccccc1)C1CCCCC1` (stereo unspecified), the Potency result was “inactive”.

Turning to `CCCCCCCCNC(C)C(O)c1ccc(SC(C)C)cc1` (stereo unspecified), the Potency was 0.631 µM (active).

With `O=C(O)CCC(=O)Nc1ccc(S(=O)(=O)Nc2nccs2)cc1`, the Potency result is “inactive”.

`Cc1cc(NS(=O)(=O)c2ccc(N)cc2)nc(C)n1`: the Potency result is “inactive”.

Consider `NS(=O)(=O)c1ccc(Cl)c(S(N)(=O)=O)c1`, for which the Potency entry was “inactive”.

For `Nc1ccc(C(=O)NCC(=O)O)cc1`, the Potency entry is “inactive”.

For the molecule `O=C(Nc1cccc(C2=NCCN2)c1)Nc1cccc(C2=NCCN2)c1`, the Potency result was “inactive”.

Turning to `Cc1cccc(C)c1NC(=O)c1ccccc1C(=O)O`, the Potency entry was “inactive”.

For `CCCCNC(=O)NS(=O)(=O)c1ccc(N)cc1`, the Potency result was “inactive”.

Regarding `COP(=O)(OC)OC(c1ccc(Cl)cc1)P(=O)(OC)OC` (stereo unspecified), the Potency result was “inactive”.

As for `Cc1ccc(S(=O)(=O)NC(=O)NC2CCCC2)cc1`, the Potency entry was “inactive”.

For the molecule `CCN1/C(=C/C=C/c2sc3ccccc3[n+]2CC)Sc2ccccc21`, the Potency is 1.41 µM (active).

With `CCCc1ncc(C[n+]2ccccc2C)c(N)n1`, the Potency result was “inactive”.

For `CC(=O)Nc1ccc(S(=O)(=O)Nc2ccc([N+](=O)[O-])cc2)cc1`, the Potency result is “inactive”.

Consider `COc1cc(C)nc(-n2nc(C)cc2OC)n1`, for which the Potency result is “inactive”.

`CN(C)CCOC(c1ccc(Cl)cc1)c1ccccn1` (stereo unspecified): the Potency was 14.1 µM (active).

In the case of `CCN(CC)CCNC(=O)COc1ccc(OC)cc1`, the Potency result is “inactive”.

For the molecule `CC(=O)O[C@H]1C[C@@H]2CC[C@@H]3[C@H](CC[C@@]4(C)[C@H]3C[C@H]([N+]3(C)CCCCC3)[C@@H]4OC(C)=O)[C@@]2(C)C[C@@H]1N1CCCCC1`, the Potency entry is “inactive”.

Regarding `OC1C(O)C(O)C(O)C(O)C1O` (stereo unspecified), the Potency result was “inactive”.

As for `COc1ccc(CCN(C)CCCN2CCc3cc(OC)c(OC)cc3CC2=O)cc1OC`, the Potency was 7.94 µM (active).

As to `CC(=O)NC(=O)c1ccccc1O`, the Potency result is “inactive”.

`Cc1cccc(C)c1NC(=O)CN1CCCCCC1`: the Potency entry is “inactive”.

Regarding `N#CCC(=O)NN`, the Potency entry is “inactive”.

With `CC(=O)Nc1ccc(OCC(O)CNC(C)C)cc1` (stereo unspecified), the Potency result is “inactive”.

For the molecule `CCc1ccc(C(=O)C(C)CN2CCCCC2)cc1` (stereo unspecified), the Potency entry was “inactive”.

For the molecule `NC1CCN(c2nc3c(cc2F)c(=O)c(C(=O)O)cn3-c2ccc(F)cc2F)C1` (stereo unspecified), the Potency result is “inactive”.

With `NS(=O)(=O)c1cc(C(=O)O)cc(N2CCCC2)c1Oc1ccccc1`, the Potency result is “inactive”.

Take `CC(C)Cc1ccc(CC(=O)O)cc1`: the Potency entry was “inactive”.

For `N=C(N)N1CCc2ccccc2C1`, the Potency result was “inactive”.

As to `O=C(O)CCNC(=O)c1ccccc1`, the Potency result was “inactive”.

Consider `c1ccc(-c2nc[nH]c2-c2ccccc2)cc1`, for which the Potency entry is “inactive”.

Take `COC(=O)C(c1ccccc1Cl)N1CCc2sccc2C1` (stereo unspecified): the Potency result is “inactive”.
